Assay results reported in the antibiotic and cytotoxicity screens of Wong et al. (2023).
The whole screen tested about 39,000 compounds, of which about 500 (1.3%) were called active. The sample holds actives, similar compounds and a random draw of the others, so the mix is not that of the screen.

What follows are compounds tested on S. aureus RN4220 (assay: growth inhibition call (relative growth <= 0.2)). Details: 50 µM.

| SMILES | growth inhibition call |
| --- | --- |
| CN1C[C@H](C(N)=O)CC1=O | inactive |
| O=C(CN1C(=O)c2cccc3cccc(c23)C1=O)N1CCN(CCN2C(=O)[C@@H]3[C@@H](C2=O)[C@@H]2C=C[C@@H]3C2)CC1 | inactive |
| CCCN(C)C[C@H]1OCCCC[C@H](C)Oc2ccc(NC(=O)CCC(F)(F)F)cc2C(=O)N([C@H](C)CO)C[C@@H]1C | inactive |
| COc1c(C)cc(-c2cc3c(c(-c4ccccc4)n2)[Si](C(C)C)(C(C)C)O[C@H]3c2ccccc2)cc1C | inactive |
| C[C@H](CO)N1C[C@H](C)[C@H](CN(C)S(=O)(=O)c2ccc(Cl)cc2)Oc2c(NC(=O)Nc3cccc4ccccc34)cccc2C1=O | inactive |
| C[C@@H]1CCCCO[C@@H](CN(C)S(=O)(=O)c2ccccc2)[C@@H](C)CN([C@H](C)CO)C(=O)c2cc(NS(=O)(=O)c3ccc(Cl)cc3)ccc2O1 | inactive |
| Cc1ccc(S(=O)(=O)Nc2ccc3c(c2)C(=O)N([C@H](C)CO)C[C@@H](C)[C@H](CN(C)Cc2ccc(C(F)(F)F)cc2)O3)cc1 | inactive |
| O=C(C[C@H]1CC[C@@H]2[C@H](COC[C@H](O)CN2C(=O)Nc2ccc(C(F)(F)F)cc2)O1)NCCc1ccncc1 | active |
| CN(CC(=O)O)S(=O)(=O)c1ccc(F)cc1 | inactive |
| C[C@@H]1CN([C@@H](C)CO)C(=O)Cc2cc(NS(=O)(=O)c3cn(C)cn3)ccc2O[C@@H]1CN(C)CC1CCCCC1 | inactive |
| Cc1noc(C)c1NC(=O)N(C)C[C@@H]1OCCCC[C@H](C)Oc2ccc(NC(=O)Nc3ccccc3)cc2C(=O)N([C@@H](C)CO)C[C@@H]1C | inactive |
| CN1C(=O)[C@@]2(c3cc(Cl)ccc31)[C@H](C(=O)O)[C@H]1C(=O)O[C@H](c3ccccc3)[C@H](c3ccccc3)N1[C@@H]2c1ccc(F)cc1 | active |
| CC(C)=CCCC1(C)C=Cc2c(O)c3c(c(CC=C(C)C)c2O1)OC12C(=CCCC1C(C)(C)OC2(CC=C(C)C(=O)O)C(=O)O)C3=O (stereo unspecified) | active |
| CC(C)C#Cc1cnc2c(c1)C(=O)N([C@@H](C)CO)C[C@@H](C)[C@H](CN(C)C(=O)c1ccc3c(c1)OCO3)O2 | inactive |
| Cn1c(=O)c2c(nc(SCSc3nc4c(c(=O)n(C)c(=O)n4C)n3C)n2C)n(C)c1=O | inactive |
| COc1cc(F)c(F)c(Nc2ccc(I)cc2F)c1NS(=O)(=O)C1(C[C@H](O)CO)CC1 | active |
| O=C(C[C@@H]1CC[C@@H]2[C@H](COC[C@H](O)CN2C(=O)Nc2ccc(Cl)cc2)O1)NCCc1ccncc1 | inactive |
| C[C@H](CO)N1C[C@H](C)[C@H](CN(C)C(=O)Nc2ccccc2)Oc2c(NS(=O)(=O)c3cn(C)cn3)cccc2C1=O | inactive |
| Cc1noc(C)c1S(=O)(=O)Nc1ccc2c(c1)C(=O)N([C@@H](C)CO)C[C@H](C)[C@@H](CN(C)Cc1ccc3c(c1)OCO3)O2 | inactive |
| C[C@@H]1CN([C@H](C)CO)C(=O)c2cc(NC(=O)C3CC3)ccc2O[C@@H]1CN(C)Cc1ccc(-c2ccccc2)cc1 | inactive |
| COc1cc(N2CCC(N)CC2)ccc1Nc1ncc(Cl)c(-c2c[nH]c3ccccc23)n1 | active |
| COc1ccc(NC(=O)N(C)C[C@@H]2OCCCC[C@@H](C)Oc3ccc(NS(=O)(=O)c4ccccc4)cc3C(=O)N([C@@H](C)CO)C[C@@H]2C)cc1 | inactive |
| Cc1cc(C(C)(C)CC(C)(C)C)ccc1OCCOCC[N+](C)(C)Cc1ccccc1.[Cl-] | active |

| SMILES | growth inhibition call |
| --- | --- |
| COc1ccc(S(=O)(=O)N(C)C[C@@H]2Oc3c(NC(=O)NC(C)C)cccc3C(=O)N([C@@H](C)CO)C[C@@H]2C)cc1 | inactive |
| C[C@@H]1CCCCO[C@@H](CN(C)C(=O)Nc2ccc(F)cc2)[C@H](C)CN([C@H](C)CO)C(=O)c2cc(NS(=O)(=O)c3ccc(F)cc3)ccc2O1 | inactive |
| C[C@@H]1CCCCO[C@H](CN(C)C)[C@H](C)CN([C@H](C)CO)C(=O)c2cc(NS(=O)(=O)c3cn(C)cn3)ccc2O1 | inactive |
| O=C1O[C@H](c2ccccc2)[C@H](c2ccccc2)N2[C@H]1[C@@H](C(=O)O)[C@]1(C(=O)Nc3ccc(C#CC4=CCCCC4)cc31)[C@H]2c1ccc(O)cc1 | active |
| O=C(N[C@@H](c1ccc(-c2ccccc2)cc1)c1cnccn1)C1CCN(CCOc2ccc(F)cc2)CC1 | active |
| C[C@H](CO)N1C[C@H](C)[C@@H](CN(C)S(=O)(=O)c2cn(C)cn2)OCCCC[C@H](C)Oc2ccc(NS(=O)(=O)c3cn(C)cn3)cc2C1=O | inactive |
| COC(=O)c1cc(=O)nc2n1[C@H]1O[C@H](CO)[C@H](O)[C@H]1O2 | inactive |
| O=C(C[C@@H]1CC[C@H]2[C@@H](COC[C@@H](O)CN2C(=O)Nc2cccc(Cl)c2)O1)NCc1ccccc1F | inactive |
| C[C@@H]1CN([C@H](C)CO)C(=O)Cc2cc(NS(C)(=O)=O)ccc2O[C@H]1CN(C)S(=O)(=O)c1cn(C)cn1 | inactive |
| O=S1(=O)C[C@@H]2NC(=S)N[C@@H]2C1 | inactive |
| Cc1ccc(S(=O)(=O)N(C)C[C@H]2Oc3ccc(NC(=O)Nc4cccc5ccccc45)cc3C(=O)N([C@@H](C)CO)C[C@@H]2C)cc1 | inactive |
| C[C@@H]1CCCCO[C@H](CN(C)C(=O)NC2CCCCC2)[C@H](C)CN([C@@H](C)CO)C(=O)c2cc(NC(=O)Nc3ccc4c(c3)OCO4)ccc2O1 | inactive |
| CCC(=C(c1ccccc1)c1ccc(OCCN(C)C)cc1)c1ccccc1.O=C(O)CC(O)(CC(=O)O)C(=O)O | active |
| CO[C@@H](CN(C)C(=O)C1CCOCC1)[C@@H](C)CN(C(=O)Nc1ccc(C(F)(F)F)cc1)[C@H](C)CO | active |
| COc1ccc(CN(C)C[C@H]2OCCCC[C@@H](C)Oc3ccc(NC(=O)Nc4ccc5c(c4)OCO5)cc3C(=O)N([C@H](C)CO)C[C@H]2C)cc1 | inactive |
| COc1ccc2c3c(n(c2c1)C)[C@H](CO)N(CC1CCOCC1)C[C@]13CN(C1)C(=O)Cc1cccnc1 | inactive |
| CC1CC2C3CCC4=CC(=O)C=CC4(C)C3(Cl)C(O)CC2(C)C1(OC(=O)c1ccco1)C(=O)CCl (stereo unspecified) | inactive |
| O=C(O)c1cn(C2CC2)c2cc(N3CCC(O)(COc4ccc(N5C[C@H](CO)OC5=O)cc4F)CC3)c(F)cc2c1=O | inactive |
| Cc1cc(=O)n2nc(C(=O)O)nc2[nH]1 | inactive |
| O=C(N[C@@H](c1ccc(-c2ccccc2)cc1)c1cnccn1)C1CCN(Cc2cccc(C(F)(F)F)c2)CC1 | inactive |
| COC1=C2C[C@H](C)C[C@H](OC)[C@@H](O)[C@H](C)/C=C(\C)[C@H](OC(N)=O)[C@H](OC)/C=C/C=C(\C)C(=O)NC(=CC1=O)C2=O | inactive |
| C[C@H]1CN([C@@H](C)CO)C(=O)Cc2cc(NC(=O)Cn3cnnn3)ccc2O[C@H]1CN(C)C(=O)Nc1ccccc1 | inactive |
| C/C=C/c1ccc2c(c1)O[C@@H](CN(C)C(=O)c1ccc3c(c1)OCO3)[C@@H](C)CN([C@@H](C)CO)S2(=O)=O | inactive |
